Source: PubChem BioAssay (NCI)
Compounds without any hit were thinned out: in the full panel of roughly 83,000, 20% have a hit.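 Percent growth is the endpoint: 0 to 100 indicates growth inhibition (40 means 60% inhibition), 0 means no net growth, and negative values indicate cell death.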 Activity calls are given as the source filed them. The calls were made as follows: active = growth percent below 10; inactive = the rest.

Experiments:
Test in all cases: NCI-60 one-dose screen, 48 h (100 = growth as untreated, 0 = no growth, -100 = all killed)
Settings in all cases: 10 µM unless noted
[1] = system: NCI-H23 lung
[2] = system: NCI-H226 lung
[3] = system: NCI-H322M lung
[4] = system: HOP-62 NSCLC
[5] = system: NCI-H460 lung
[6] = system: HOP-92 NSCLC
[7] = system: NCI-H522 lung
[8] = system: A549/ATCC NSCLC
[9] = system: 786-0 renal
[10] = system: COLO 205 colon
[11] = system: DU-145 prostate
[12] = system: K-562 leukemia
[13] = system: MALME-3M melanoma
[14] = system: MDA-MB-231 breast
[15] = system: RXF 393 renal
[16] = system: SF-268 CNS
[17] = system: SF-295 CNS
[18] = system: SF-539 CNS
[19] = system: M14 melanoma

Measured: growth

COc1ccccc1OCC(=O)Nc1sc2c(c1C(N)=O)CCC2
active: [6] 2.69%
inactive: [1] 114% | [2] 80.7% | [3] 105% | [4] 49.7% | [5] 25.6% | [7] 84.1% | [8] 85.8% | [9] 75.1% | [10] 86.1% | [11] 58.4% | [12] 52.5% | [13] 91.9% | [14] 92.1% | [15] 48.1% | [16] 43.7% | [17] 15.2% | [18] 59.6% | [19] 66.4%

Cc1cc2c(C(C)C)c(O)c(O)c(C=NCCCCC(=O)O)c2c(O)c1-c1c(C)cc2c(C(C)C)c(O)c(O)c(C=NCCCCC(=O)O)c2c1O
inactive: [1] 33.8% | [2] 85.2% | [3] 46% | [4] 50% | [5] 23.8% | [6] 22.6% | [7] 23.4% | [8] 49.1% | [9] 49.1% | [10] 41.1% | [11] 63.8% | [12] 26.4% | [13] 78.8% | [14] 40% | [15] 57% | [16] 44.2% | [17] 27.3% | [18] 42.2% | [19] 66.9%

Cc1cc(C(=O)O)c(N)c(C)n1
inactive: [1] 100% | [2] 118% | [3] 106% | [4] 106% | [5] 108% | [6] 93.2% | [7] 107% | [8] 108% | [9] 104% | [10] 119% | [11] 110% | [12] 104% | [13] 109% | [14] 106% | [15] 121% | [16] 104% | [17] 111% | [18] 102% | [19] 102%

CCOC(=O)/C=C\C(=O)NC(N)=O
inactive: [1] 102% | [2] 96.9% | [3] 104% | [4] 87.8% | [5] 110% | [6] 94.5% | [7] 90.3% | [8] 77.8% | [9] 103% | [10] 115% | [11] 106% | [12] 94.4% | [13] 102% | [14] 103% | [15] 101% | [16] 106% | [17] 106% | [18] 108% | [19] 96.7%

O=C(c1c[nH]c2ccccc12)C(Sc1nc2ccccc2c(=O)[nH]1)c1ccccc1 (configuration not stated)
inactive: [1] 116% | [2] 95.9% | [3] 121% | [4] 89.6% | [5] 110% | [6] 91.7% | [7] 93.7% | [8] 93.4% | [9] 104% | [10] 96.9% | [11] 94.3% | [12] 101% | [13] 88.7% | [14] 91.6% | [15] 26.1% | [16] 105% | [17] 93.1% | [18] 89.2% | [19] 104%

CCCCOc1nc2c(C)cccc2cc1C1CNC(=O)c2ccccc2N1 (configuration not stated)
inactive: [1] 80% | [2] 89% | [3] 105% | [4] 56.2% | [5] 56.2% | [6] 62.6% | [7] 44.8% | [8] 60.1% | [9] 46.2% | [10] 90.8% | [11] 86% | [12] 19% | [13] 86.1% | [14] 65.3% | [15] 78.3% | [16] 66.9% | [17] 52.5% | [18] 68.3% | [19] 54.7%

CCN(CC)CCC(=O)c1cccc2ccccc12
inactive: [1] 95.3% | [2] 104% | [3] 103% | [4] 112% | [5] 110% | [6] 99.4% | [8] 98.6% | [9] 102% | [10] 124% | [11] 108% | [12] 89.6% | [13] 98.6% | [14] 94.8% | [15] 102% | [16] 109% | [17] 101% | [18] 92.4% | [19] 111%
active: [7] 9.95%

C/C(=C\c1csc(C)n1)[C@@H]1C[C@@H]2O[C@]2(C)CCC[C@H](C)[C@H](O)[C@@H](C)C(=O)C(C)(C)[C@@H](O)CC(=O)N1
active: [1] -70% | [2] -60.3% | [3] -83.3% | [4] -69.5% | [5] -85.5% | [6] -47.2% | [7] -81.4% | [8] -79.8% | [9] -22.5% | [10] -62.5% | [11] -78.9% | [12] 1.67% | [14] -54.7% | [15] -83.3% | [16] -47.8% | [17] -64.6% | [18] -87.4% | [19] -44.1%
inactive: [13] 66.3%
